From the supplement of paper PMC11537057 come the findings set out here.

Structures can show the parent of a compound that is named as a salt. ± gives the standard deviation of the averaged measurements. The full ranking holds about 1,700 compounds; the median of “cell number in HSV-1-infected wells relative to infected DMSO wells (H2B-RFP signal)” is about 100, and the highest 2% start at about 140. What follows is part of a selection rich in the highest values, with near analogues and random picks from the rest.

The test deals with A549 infected with HSV-1. Briefly: cell number in HSV-1-infected wells relative to infected DMSO wells (H2B-RFP signal); higher = more surviving cells (uninfected or antiviral-protected wells give about 200%; low = toxicity). The note with it: 10 µM; 48 h; MOI: 0.1. Here is the method: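 Selleck FDA-approved library (L1300) screened in duplicate at 10 µM on A549 H2B-mRuby cells in 384-well plates, infected with HSV-1 strain 17 YFP-ICP4 at MOI 0.1 one hour before drug addition. Imaged after 2 days at 37°C. Cell growth (H2B-RFP) and infection (ICP4-YFP) are expressed as % of DMSO-treated wells. Hits: growth >90% and infection <20% of DMSO.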
On to `CCOc1cc(N)c(Cl)cc1C(=O)NCC1CN(Cc2ccc(F)cc2)CCO1` (configuration not stated) [Mosapride Citrate], for which the “cell number in HSV-1-infected wells” value worked out at 89.7 ± 13%.

Consider `CCOc1cc(N)c(Cl)cc1C(=O)NCC1CN(Cc2ccc(F)cc2)CCO1` (configuration not stated) [Mosapride], for which the “cell number in HSV-1-infected wells” value stood at 92.8 ± 14%. `Cc1cccc(C)c1N(CC(=O)Nc1ccc(-c2ncon2)cc1)C(=O)C1CCS(=O)(=O)CC1` [Amenamevir]: the “cell number in HSV-1-infected wells” value was 214 ± 5.9%. Take `O=C1CC[C@@H](C(=O)N2CSC[C@H]2C(=O)O)N1` [Pidotimod]: the “cell number in HSV-1-infected wells” value came out at 82.1 ± 7.1%. On to `CCOc1ccc(Cc2cc([C@]34OC[C@](CO)(O3)[C@@H](O)[C@H](O)[C@H]4O)ccc2Cl)cc1` [Ertugliflozin], for which the “cell number in HSV-1-infected wells” value was 116 ± 8.7%.

For `O=C([O-])c1ccccc1.[Na+]` [Sodium benzoate], the “cell number in HSV-1-infected wells” value came to 83.2 ± 14%. The value for `COC(=O)N(C)c1c(N)nc(-c2nn(Cc3ccccc3F)c3ncccc23)nc1N` [Riociguat (BAY 63-2521)] was 108 ± 15%; that for `CCN1CCC[C@H]1CNC(=O)c1cc(S(N)(=O)=O)ccc1OC` [Levosulpiride] was 94.939 ± 0.086%; that for `Cc1c(F)cc(C(=O)NC2CC2)cc1-c1ccc(C(=O)NCC(C)(C)C)cn1` was 145 ± 44%. As for `N[C@@H](CCC(=O)O)C(=O)[O-].[Na+]` [L-Glutamic acid monosodium salt], the “cell number in HSV-1-infected wells” value amounted to 94.5 ± 4.2%.

With `CC(C)CCCCC(=O)N[C@@H](CCN)C(=O)N[C@H](C(=O)N[C@@H](CCN)C(=O)N[C@H]1CCNC(=O)[C@H]([C@@H](C)O)NC(=O)[C@H](CCN)NC(=O)[C@H](CCN)NC(=O)[C@H](CC(C)C)NC(=O)[C@@H](Cc2ccccc2)NC(=O)[C@H](CCN)NC1=O)[C@@H](C)O` [Polymyxin B sulphate], the “cell number in HSV-1-infected wells” value worked out at 132 ± 31%. Consider `CC(=O)N(CC(O)CN(C(C)=O)c1c(I)c(C(=O)NCC(O)CO)c(I)c(C(=O)NCC(O)CO)c1I)c1c(I)c(C(=O)NCC(O)CO)c(I)c(C(=O)NCC(O)CO)c1I` (configuration not stated) [Iodixanol], for which the “cell number in HSV-1-infected wells” value worked out at 79.6 ± 3%. Under `COCC(=O)Nc1c(I)c(C(=O)NCC(O)CO)c(I)c(C(=O)N(C)CC(O)CO)c1I` (configuration not stated) [Iopromide] stands 111 ± 26%.

As for `O=C(NCC(O)CO)c1c(I)c(C(=O)NCC(O)CO)c(I)c(N(CCO)C(=O)CO)c1I` (configuration not stated) [Ioversol], the “cell number in HSV-1-infected wells” value stood at 146 ± 6.8%.

Take `CC(=O)Oc1ccc(C(c2ccc(OC(C)=O)cc2)c2ccccn2)cc1` [Bisacodyl]: the “cell number in HSV-1-infected wells” value came to 87.8 ± 16%. Take `CC[C@H](C)[C@@H]1NC(=O)[C@H](CCCNC(=N)N)NC(=O)[C@H](CC(=O)O)NC(=O)[C@H](CCSC)NC(=O)[C@H](CCCNC(=N)N)NC(=O)CNC(=O)CNC(=O)[C@H](Cc2ccccc2)NC(=O)[C@@H](NC(=O)[C@H](CO)NC(=O)[C@H](CO)NC(=O)[C@H](CCCNC(=N)N)NC(=O)[C@H](CCCNC(=N)N)NC(=O)[C@H](CC(C)C)NC(=O)[C@@H](N)CO)CSSC[C@@H](C(=O)N[C@@H](CC(N)=O)C(=O)N[C@@H](CO)C(=O)N[C@@H](Cc2ccccc2)C(=O)N[C@@H](CCCNC(=N)N)C(=O)N[C@@H](Cc2ccc(O)cc2)C(=O)O)NC(=O)CNC(=O)[C@H](CC(C)C)NC(=O)CNC(=O)[C@H](CO)NC(=O)[C@H](CCC(N)=O)NC(=O)[C@H](C)NC(=O)CNC1=O` [Carperitide Acetate]: the “cell number in HSV-1-infected wells” value came out at 131 ± 1.4%. For the compound `O=C(O)CCCC[C@@H]1CCSS1` (racemic) [Thioctic acid], the “cell number in HSV-1-infected wells” value came to 134 ± 60%.

As for `CNC(=O)c1ccc(N2C(=S)N(c3ccc(C#N)c(C(F)(F)F)c3)C(=O)C2(C)C)cc1F` [Enzalutamide (MDV3100)], the “cell number in HSV-1-infected wells” value was determined as 95.9 ± 2.1%. For the compound `CC1(C)NC(=O)N(c2ccc([N+](=O)[O-])c(C(F)(F)F)c2)C1=O` [Nilutamide], the “cell number in HSV-1-infected wells” value came out at 150 ± 36%.

Take `CC(C)C(=O)Nc1ccc([N+](=O)[O-])c(C(F)(F)F)c1` [Flutamide]: the “cell number in HSV-1-infected wells” value came out at 110 ± 2.2%. `OC1CC2CCC(C1)N2` (configuration not stated) [Nortropine Hydrochloride]: the “cell number in HSV-1-infected wells” value was 105 ± 10%. Turning to `COC(=O)C1=C(C)NC(C)=C(C(=O)OC2CCCN(Cc3ccccc3)C2)C1c1cccc([N+](=O)[O-])c1` (configuration not stated) [Benidipine HCl], the “cell number in HSV-1-infected wells” value was 85.5 ± 9.3%. Under `CCC[C@@H]1C[C@@H](C(=O)N[C@@H]([C@H]2O[C@H](SC)[C@H](O)[C@@H](O)[C@H]2O)[C@@H](C)O)N(C)C1` [Lincomycin HCl] stands 133 ± 16%; under `CCC[C@@H]1C[C@@H](C(=O)N[C@@H]([C@H]2O[C@H](SC)[C@H](O)[C@@H](O)[C@H]2O)[C@H](C)Cl)N(C)C1` [Clindamycin HCl], 99.4 ± 5.8%; under `CCC[C@@H]1C[C@@H](C(=O)N[C@@H]([C@H]2O[C@H](SC)[C@H](O)[C@@H](O)[C@H]2O)[C@H](C)Cl)N(C)C1` [Clindamycin], 88 ± 4%. Take `CCC[C@@H]1C[C@@H](C(=O)N[C@@H]([C@H]2O[C@H](SC)[C@H](O)[C@@H](O)[C@H]2O)[C@@H](C)O)N(C)C1` [Lincomycin Hydrochloride Monohydrate]: the “cell number in HSV-1-infected wells” value turned out to be 150 ± 39%. Under `CCC[C@@H]1C[C@@H](C(=O)N[C@@H]([C@H]2O[C@H](SC)[C@H](OP(=O)(O)O)[C@@H](O)[C@H]2O)[C@H](C)Cl)N(C)C1` [Clindamycin Phosphate] stands 101 ± 12%; under `CCOc1cc2ncc(C#N)c(Nc3ccc(OCc4ccccn4)c(Cl)c3)c2cc1NC(=O)/C=C/CN(C)C` [Neratinib (HKI-272)], 63.62 ± 0.22%.

`CC(C)(Oc1ccc(Cl)cc1)C(=O)OCCOC(=O)c1cccnc1` [Etofibrate]: the “cell number in HSV-1-infected wells” value turned out to be 129 ± 12%. Regarding `OCc1cc([C@@H](O)CNCCCCCCOCCOCc2c(Cl)cccc2Cl)ccc1O` [Vilanterol Trifenate], the “cell number in HSV-1-infected wells” value amounted to 25.9 ± 8.8%. As for `N[C@@H](Cc1ccc(N(CCCl)CCCl)cc1)C(=O)O` [Melphalan], the “cell number in HSV-1-infected wells” value came to 72.2 ± 27%. Turning to `CCOc1ccccc1OCCN[C@H](C)Cc1ccc(OC)c(S(N)(=O)=O)c1` [Tamsulosin hydrochloride], the “cell number in HSV-1-infected wells” value stood at 132 ± 8.6%. Under `COc1ccc2c(c1)[C@]13CCCC[C@@H]1[C@H](C2)N(C)CC3` [Dextromethorphan hydrobromide hydrate] stands 146 ± 7.2%; under `Cc1ccc2c(c1)[C@]13CCCC[C@@H]1[C@H](C2)N(C)CC3` [Dimemorfan phosphate], 127 ± 24%; under `C=C1/C(=C\C=C2/CCC[C@]3(C)[C@@H]([C@H](C)/C=C/[C@H](C)C(C)C)CC[C@@H]23)C[C@@H](O)C[C@@H]1O` [Doxercalciferol], 100 ± 23%.

Regarding `Nc1cc(C(Cl)=C(Cl)Cl)c(S(N)(=O)=O)cc1S(N)(=O)=O` [Clorsulon], the “cell number in HSV-1-infected wells” value is 114 ± 7.9%. Regarding `CCc1c(C)[nH]c2c1C(=O)C(CN1CCOCC1)CC2` (configuration not stated) [Molindone hydrochloride], the “cell number in HSV-1-infected wells” value is 93 ± 20%. Turning to `CO/N=C(\C(=O)N[C@@H]1C(=O)N2C(C(=O)O)=CCS[C@H]12)c1csc(N)n1` [Ceftizoxime], the “cell number in HSV-1-infected wells” value was determined as 136 ± 15%. In the case of `COc1ccccc1OCC(O)COC(N)=O` (configuration not stated) [Methocarbamol], the “cell number in HSV-1-infected wells” value turned out to be 115 ± 1.9%. In the case of `Cl.NCCCC[C@H](N)C(=O)O` [L-Lysine hydrochloride], the “cell number in HSV-1-infected wells” value turned out to be 123.8 ± 0.98%. Take `CC(=O)O[C@]1(C(C)=O)CC[C@H]2[C@@H]3C=C(Cl)C4=CC(=O)[C@@H]5C[C@@H]5[C@]4(C)[C@H]3CC[C@@]21C` [Cyproterone Acetate]: the “cell number in HSV-1-infected wells” value came out at 118 ± 11%. As for `CC(=O)O[C@]1(C(C)=O)CC[C@H]2[C@@H]3C=C(Cl)C4=CC(=O)CC[C@]4(C)[C@H]3CC[C@@]21C` [Chlormadinone acetate], the “cell number in HSV-1-infected wells” value came out at 148 ± 5.6%. Under `CC(=O)O[C@]1(C(C)=O)CC[C@H]2[C@@H]3C=C(C)C4=CC(=O)CC[C@]4(C)[C@H]3CC[C@@]21C` [Megestrol Acetate] stands 112 ± 9.4%. Under `CN1CCN(c2ccc(C(=O)Nc3n[nH]c4ccc(Cc5cc(F)cc(F)c5)cc34)c(NC3CCOCC3)c2)CC1` [Entrectinib (RXDX-101)] stands 18 ± 8.2%; under `CCC/N=C1\S/C(=C\c2ccc(OC[C@H](O)CO)c(Cl)c2)C(=O)N1c1ccccc1C` [Ponesimod], 17.2 ± 12%; under `CC(OC(=O)OC1CCCCC1)OC(=O)C1=C(CSc2nnnn2CCN(C)C)CS[C@@H]2[C@H](NC(=O)Cc3csc(N)n3)C(=O)N12` (some centres not stated) [Cefotiam Hexetil Hydrochloride], 76.7 ± 3.4%.

For the compound `CC(C)(CO)[C@@H](O)C(=O)NCCCO` [D panthenol], the “cell number in HSV-1-infected wells” value was found to be 121 ± 46%. As to `COc1c(N2C[C@@H]3CCCN[C@@H]3C2)c(F)cc2c(=O)c(C(=O)O)cn(C3CC3)c12` [Moxifloxacin HCl], the “cell number in HSV-1-infected wells” value stood at 87.9 ± 22%. In the case of `COc1c(N2CCNC(C)C2)c(F)cc2c(=O)c(C(=O)O)cn(C3CC3)c12` (configuration not stated) [Gatifloxacin], the “cell number in HSV-1-infected wells” value came out at 108 ± 17%.

For `CNC1CCCN(c2c(F)cc3c(=O)c(C(=O)O)cn(C4CC4)c3c2OC)C1` (configuration not stated) [Balofloxacin], the “cell number in HSV-1-infected wells” value is 117 ± 1.2%.

Take `COc1c(N2C[C@@H]3CCCN[C@@H]3C2)c(F)cc2c(=O)c(C(=O)O)cn(C3CC3)c12` [Moxifloxacin]: the “cell number in HSV-1-infected wells” value is 145 ± 32%. Turning to `CCCN1CCCC[C@H]1C(=O)Nc1c(C)cccc1C` [Ropivacaine HCl], the “cell number in HSV-1-infected wells” value amounted to 87.6 ± 6.9%. As to `CCCN1CCCC[C@H]1C(=O)Nc1c(C)cccc1C` [Ropivacaine], the “cell number in HSV-1-infected wells” value turned out to be 115 ± 7.2%. As for `[Cl][Mn][Cl]` [Manganese chloride], the “cell number in HSV-1-infected wells” value is 109 ± 4.5%.

As for `CCOc1ccc(Cc2cc([C@@H]3O[C@H](SC)[C@@H](O)[C@H](O)[C@H]3O)ccc2Cl)cc1` [Sotagliflozin (LX4211)], the “cell number in HSV-1-infected wells” value came out at 61.71 ± 0.063%.

As for `COc1cc2c(cc1OC)[C@H]1C[C@@H](OC(=O)[C@@H](N)C(C)C)[C@H](CC(C)C)CN1CC2` [Valbenazine tosylate], the “cell number in HSV-1-infected wells” value came to 134 ± 41%.

Consider `O=C(O)c1cn(C2CC2)c2cc(N3CCNCC3)c(F)cc2c1=O` [Ciprofloxacin hydrochloride hydrate], for which the “cell number in HSV-1-infected wells” value came out at 139 ± 2.3%. Take `CCn1cc(C(=O)O)c(=O)c2cc(F)c(N3CCNCC3)cc21` [Norfloxacin]: the “cell number in HSV-1-infected wells” value came to 97.4 ± 27%. With `CN1CCN(c2cc3c(cc2F)c(=O)c(C(=O)O)cn3-c2ccc(F)cc2)CC1` [Difloxacin HCl], the “cell number in HSV-1-infected wells” value came out at 129 ± 16%. On to `O=C(O)c1cn(-c2ccc(F)cc2)c2cc(N3CCNCC3)c(F)cc2c1=O` [Sarafloxacin HCl], for which the “cell number in HSV-1-infected wells” value amounted to 151 ± 7.2%. Turning to `CCN1CCN(c2cc3c(cc2F)c(=O)c(C(=O)O)cn3C2CC2)CC1` [Enrofloxacin], the “cell number in HSV-1-infected wells” value was 147 ± 8.9%. As for `CN1C[C@@H]2C[C@H]1CN2c1cc2c(cc1F)c(=O)c(C(=O)O)cn2C1CC1` [Danofloxacin Mesylate], the “cell number in HSV-1-infected wells” value is 110.8 ± 1.1%.
